Results: PubChem BioAssay (NCI)
About 83,000 compounds went through this panel and 20% of them were active in at least one assay; those are over-represented in the sample as a whole.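 Treatment: one concentration, 48 hours, 96-well format. Scoring: percent growth, with anything below 10 considered active.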 A number with no mark means an inactive call. Activity calls are given as the source filed them.

Experiments:
Assay in all cases: NCI-60 one-dose screen, 48 h (100 = growth as untreated, 0 = no growth, -100 = all killed)
Conditions in all cases: 10 µM unless noted
DU-145 prostate = system: DU-145 prostate
K-562 leukemia = system: K-562 leukemia
MALME-3M melanoma = system: MALME-3M melanoma
MDA-MB-231 breast = system: MDA-MB-231 breast
RXF 393 renal = system: RXF 393 renal
SF-268 CNS = system: SF-268 CNS
SF-295 CNS = system: SF-295 CNS
SF-539 CNS = system: SF-539 CNS
UACC-257 melanoma = system: UACC-257 melanoma
M14 melanoma = system: M14 melanoma
HCT-15 colon = system: HCT-15 colon
HT29 colon = system: HT29 colon
SNB-75 CNS = system: SNB-75 CNS
SNB-19 CNS = system: SNB-19 CNS
U251 CNS = system: U251 CNS
SK-MEL-5 melanoma = system: SK-MEL-5 melanoma
UACC-62 melanoma = system: UACC-62 melanoma
LOX IMVI melanoma = system: LOX IMVI melanoma
SK-MEL-28 melanoma = system: SK-MEL-28 melanoma
PC-3 prostate = system: PC-3 prostate

Structure (SMILES)	growth (DU-145 prostate) [%]	growth (K-562 leukemia)	growth (MALME-3M melanoma) [%]	growth (MDA-MB-231 breast) [%]	growth (RXF 393 renal) [%]	growth (SF-268 CNS) [%]	growth (SF-295 CNS) [%]	growth (SF-539 CNS) [%]	growth (UACC-257 melanoma) [%]	growth (M14 melanoma)	growth (HCT-15 colon) [%]	growth (HT29 colon)	growth (SNB-75 CNS) [%]	growth (SNB-19 CNS) [%]	growth (U251 CNS) [%]	growth (SK-MEL-5 melanoma) [%]	growth (UACC-62 melanoma) [%]	growth (LOX IMVI melanoma)	growth (SK-MEL-28 melanoma) [%]	growth (PC-3 prostate) [%]
Cn1cc(-c2nc(-c3c[nH]c4c(Cl)nccc34)cs2)c2ccccc21	92.6	89.3%	113	98.9	90.4	98.5	103	90.5	71.8	97.2%	98.6	83.5%	108	94.5	86.3	91.2	97.5	102%	108	–
CO[C@H]1/C=C/O[C@@]2(C)Oc3c(C)c(O)c4c(O)c(c5c(nc6cc(C)ccn65)c4c3C2=O)NC(=O)/C(C)=C\C=C\[C@H](C)[C@H](O)[C@@H](C)C(O)[C@@H](C)[C@H](OC(C)=O)[C@@H]1C (some centres not stated)	114	95.3%	93.4	104	111	102	102	105	106	94.4%	103	96.7%	86.4	99.9	98.2	103	98	95.9%	104	–
CCOC(=O)C1=CCC(n2cc(F)c(=O)[nH]c2=O)O1 (configuration not stated)	97.6	108%	112	115	171	101	114	100	99.7	97.8%	104	105%	121	108	95.6	–	108	94.7%	114	102
COc1cc2ncnc(Nc3ccc(S(=O)(=O)Nc4cc(C)on4)cc3)c2cc1OCCCN1CCOCC1	108	102%	95.3	105	102	98.1	97.7	99.4	99.8	105%	105	101%	90.8	101	95.2	97.1	104	96.4%	115	–
C/C(=C(\c1ccc(OCCCN(C)C)cc1)c1ccc(OC(=O)Cc2ccccc2)cc1)c1ccc(Cl)cc1	80.7	0.63% (active)	87.6	68.4	69.7	77.4	79.1	82	91.5	7.02% (active)	45.2	4.56% (active)	77.3	89.8	55	82.7	81.8	3.29% (active)	76.4	–
CCCCC1=C(Br)C(=O)c2ncccc2C1=O	103	30.2%	101	77.6	98.3	95.5	106	94.5	92.6	98.2%	100	104%	91.9	97.9	95.5	90.3	93.4	94.6%	115	–
C#CC(F)(F)[C@]1(O)CCC2C3CCC4=CC(=O)CCC4=C3[C@@H](c3ccc(N(C)C)cc3)C[C@@]21C (some centres not stated)	104	85.9%	103	84.7	98.1	95.9	86.2	82.7	80.9	86.1%	90	87.9%	73.9	98.6	89.3	84	81	96.2%	109	–
Cc1cc(C)n(C(=O)CSc2nc3sc4c(c3c(=O)n2-c2ccccc2)CCCCC4)n1	106	97.1%	107	108	99.9	104	101	105	96.7	113%	103	105%	89.6	95.4	97.4	93	95.6	98.9%	110	–
